The record followed here is PubChem BioAssay (NCATS).

Structures are written as SMILES. Results filed as inconclusive are left out. Activity calls are given as the source filed them. Calls follow the shape of the dose curve; as a rule, active = well fitted inhibition curve with a large enough effect; inconclusive = small, poorly fitted or top-dose-only effect; inactive = flat fitted curve, though single readings scatter.
Also: nearly all actives have a fitted effect of over 60% in size.

One assay concerns HaCat. Kind of assay: Cytotoxic Profiling of Annotated Libraries Using Quantitative High-Throughput Screening (AID 1296008). As to max response: % is scaled to controls: 0 for no effect and ±100 for the full control effect. The conditions noted are these: Five cell lines viability, CellTiter-Glo ATP luminescence, 48-72 h; max response: hits give low values. The gist of the method:
(§1)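 Cells exposed to compounds for 48 or 72 hr at 37 degrees Celsius. Viability read as ATP-coupled luminescence with CellTiter-Glo after 10 min at room temperature.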
On to `CC#C[C@]1(O)CC[C@H]2[C@@H]3C[C@H](C)C4=CC(=O)CC[C@]4(C)[C@H]3CC[C@@]21C`, for which the compound was called inactive.
Take `C[C@]12Cc3nonc3C[C@@H]1CC[C@@H]1[C@@H]2CC[C@@]2(C)[C@H]1CC[C@]2(C)O`: the compound was called inactive.
In the case of `CN1C(=O)CN=C(c2ccccc2)c2cc(Cl)ccc21`, the max response is -27.5% (inactive).
Take `C#C[C@]1(O)CC[C@H]2[C@@H]3CCC4=CC(=O)CCC4=C3C=C[C@@]21CC`: the outcome was inactive.
Regarding `O=C(CCl)c1ccc(Cl)cc1Cl`, the compound was classed as inactive.

The subject of the next assay is KB-3-1. The assay is described as above. The conditions noted are these: Five cell lines viability, CellTiter-Glo ATP luminescence, 48-72 h; max response: hits give low values. The method in brief:
as §1
For `Clc1ccc(CSC(Cn2ccnc2)c2ccc(Cl)cc2Cl)cc1` (stereo not given), the max response was -15.3% (inactive).
`CN1C(=O)CN=C(c2ccccc2)c2cc(Cl)ccc21`: the max response was -19.7% (inactive).
Turning to `O=C1NCN(c2ccccc2)C12CCN(CCCOc1ccc(F)cc1)CC2`, the max response is 25% (inactive).
The same measure, in the same setting: the value for `COc1ccc2c3c1O[C@H]1[C@@H](O)C=C[C@H]4[C@@H](C2)N(C)CC[C@@]341` was -15% (inactive).

For another assay, the system named is NIH3T3. Described as above. The conditions noted are these: Five cell lines viability, CellTiter-Glo ATP luminescence, 48-72 h; max response: hits give low values. The method in brief: as §1
For orientation: In ATP-based viability assays light output follows the ATP content of the culture.
With `C[C@]12Cc3nonc3C[C@@H]1CC[C@@H]1[C@@H]2CC[C@@]2(C)[C@H]1CC[C@]2(C)O`, the max response is -6.95% (inactive).
As to `C#C[C@]1(O)CC[C@H]2[C@@H]3CCC4=CC(=O)CCC4=C3C=C[C@@]21CC`, the max response is -4.44% (inactive).
In the case of `O=C(CCl)c1ccc(Cl)cc1Cl`, the max response was -36.1% (inactive).

The subject of a further assay is CRL-7250. Briefly: qHTS assay to identify novel small-molecules to repurpose for Merkel cell carcinoma treatment (AID 1296009). The conditions noted are these: MCC and control cell lines, CellTiter-Glo viability, 72 h; at 44.8 µM (top of the series) unless noted. The method in brief: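 CellTiter-Glo luminescence after 72 hr compound exposure at 37 degree celsius gave cell viability. Libraries NPC and MIPE were run as 8- and 11-point dose responses; RLUs normalized to DMSO (negative) and no-cell (cytotoxicity) controls.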
Turning to `Cc1ccc(Cl)c(OCC(O)CNC(C)(C)C)c1` (stereo not given), the outcome was inactive.
For the compound `CC(=O)[C@@]1(O)CC[C@H]2[C@@H]3CCC4=CC(=O)CC[C@]4(C)[C@H]3CC[C@@]21C`, the compound was classed as inactive.
On to `CN1CCOC(c2ccccc2)c2ccccc2C1` (stereo not given), for which the compound was classed as inactive.
Same read-out and setting: the result for `CC1(C)OC[C@@H](COC(=O)CCc2ccc(OC[C@@H](O)CNCCNC(=O)N3CCOCC3)cc2)O1` reads “inactive”; that for `Cc1c(N)cccc1C(F)(F)F`, “inactive”; that for `C[C@]12CC[C@@H]3c4ccc(O)cc4CC[C@H]3[C@@H]1CCC2=O`, “inactive”.
The same measure, in the same setting: the result for `CC[N+](CC)(CC)CCOC(=O)C(C1CCCC1)C1CCCC1` reads “inactive”.
Consider `NC(N)=NC(=O)c1nc(Cl)c(N)nc1N`, for which the compound was classed as inactive.
As to `Cn1cnc2c1c(=O)[nH]c(=O)n2C`, the compound was classed as inactive.
For `C[C@]12CCC(=O)C=C1[C@@H]1C[C@@H]1[C@H]1[C@@H]3[C@@H]4C[C@@H]4[C@@]4(CCC(=O)O4)[C@@]3(C)CC[C@@H]12`, the call was inactive.
Regarding `O=C(O)COC(=O)Cc1ccccc1Nc1c(Cl)cccc1Cl`, the compound was called inactive.
On the same count and under the same terms, the value for `Clc1ccc(Cn2c(CN3CCCC3)nc3ccccc32)cc1` was “inactive”; that for `CCCCNc1cc(C(=O)O)cc(S(N)(=O)=O)c1Oc1ccccc1` was “inactive”.
For the compound `O=C(O)Cn1c(C(=O)Nc2nc(-c3ccccc3Cl)cs2)cc2ccccc21`, the call was inactive.
`CC1(C)[C@@H]2CC[C@@]1(C)C(=O)C2`: the outcome was inactive.
As to `CN(C)CCOc1ccccc1Cc1ccccc1`, the compound was called inactive.
In the case of `N#Cc1cc(NC(=O)C(=O)O)c(Cl)c(NC(=O)C(=O)O)c1`, the compound was classed as inactive.
`O[C@@H](COc1cccc2ncccc12)CN1CCN(C2c3ccccc3[C@@H]3[C@H](c4ccccc42)C3(F)F)CC1` (stereo not given in full): the compound was called inactive.
On to `CCn1cc(C(=O)O)c(=O)c2cc(F)c(N3CCN(C)CC3)cc21`, for which the outcome is “inactive [at 17.4 µM]”.
On the same count and under the same terms, the value for `O=C(/C=C/c1ccccc1)NCCO` was “inactive”; that for `CCOC(=O)C1=C[C@]2(CC)CCCN3CCc4c(n1c1ccccc41)[C@@H]32` was “inactive”; that for `CN(Cc1cc(Br)cc(Br)c1N)C1CCCCC1` was “inactive”.
Still for that read-out and setting: the value for `CCCCCCCC/C=C\CCCCCCCCN` was “inactive”; that for `CC(=O)N1C[C@H](O)C[C@H]1C(=O)O` was “inactive”; that for `CCOC(=O)OC(C)OC1=C(C(=O)Nc2ccccn2)N(C)S(=O)(=O)c2ccccc21` (stereo not given) was “inactive”.
For the compound `C=C1C(=C/C=C2\CCC[C@]3(C)[C@@H]([C@H](C)/C=C/[C@@H](O)C4CC4)CC[C@@H]23)C[C@@H](O)C[C@@H]1O`, the result was inactive.
As to `CCOC(=O)[C@H](CCc1ccccc1)N[C@@H](C)C(=O)N1C(=O)N(C)C[C@H]1C(=O)O`, the compound was called inactive.
As for `O=S1(=O)OC(c2ccc(O)cc2)(c2ccc(O)cc2)c2ccccc21`, the compound was called inactive.
